From PubChem BioAssay
KAT2A inh: qHTS Assay for Inhibitors of GCN5L2. AID 504327, 2011. Histone acetyltransferase KAT2A (Homo sapiens), Q92830. GCN5L2 HAT assay, ThioGlo1 CoA-SH fluorescence. Potency, µM (top dose mostly 58.9 µM), actives largely listed as inhibitors. hit rate 0.21% among 390,000
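Preincubate 20nM GCN5L2 with compound 15 min, RT → add 50uM ThioGlo1 + 75uM H3(1-25) + 70uM acetyl-CoA → read fluorescence 0 and 20 min. Primary qHTS; fluorescent artifacts likely.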
HP1b chromo inh: HTS for Inhibitors of HP1-beta Chromodomain Interactions with Methylated Histone Tails; Chromobox protein homolog 1 (Homo sapiens), P83916; AlphaScreen HP1-beta / biotin-H3K9me3 peptide binding; Potency, µM (titrated, usually from 114 µM), most hits filed as inhibitors; hit rate 0.56% among 390,000; AID 540317, 2011; further: nearly all actives have a fitted effect of over 70% in size
Target sequence (P83916 whole entry, looked up): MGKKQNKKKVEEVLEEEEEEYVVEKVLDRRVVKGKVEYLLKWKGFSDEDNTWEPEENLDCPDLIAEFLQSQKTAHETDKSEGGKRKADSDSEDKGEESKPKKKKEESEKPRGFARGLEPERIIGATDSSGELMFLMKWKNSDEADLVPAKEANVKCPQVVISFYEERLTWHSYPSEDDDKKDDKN
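HP1-beta protein (50 nM final) preincubated 30 min at room temperature with biotinylated H3(1-18)K9me3 peptide (50 nM) in PBS pH 7.4, 0.01% Tween-20, then compound added for 30 min. AlphaScreen streptavidin donor/nickel chelate acceptor beads (10 ug/mL final), 30 min dark, luminescence read.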
PI5P4Ka inh: qHTS for Inhibitors of phosphatidylinositol 5-phosphate 4-kinase (PI5P4K) | Phosphatidylinositol 5-phosphate 4-kinase type-2 alpha (Homo sapiens), P48426 | PI5P4Kalpha enzyme, ADP-Glo luminescence, 60 min; active compounds read low | max response, % | hit rate 1.2% among 330,000; active means max response of -50% or lower; inconclusive means between -30% and -50%; inactive means -30% or higher; further: value at the top dose of about 77 µM
Target sequence (P48426 whole entry, looked up): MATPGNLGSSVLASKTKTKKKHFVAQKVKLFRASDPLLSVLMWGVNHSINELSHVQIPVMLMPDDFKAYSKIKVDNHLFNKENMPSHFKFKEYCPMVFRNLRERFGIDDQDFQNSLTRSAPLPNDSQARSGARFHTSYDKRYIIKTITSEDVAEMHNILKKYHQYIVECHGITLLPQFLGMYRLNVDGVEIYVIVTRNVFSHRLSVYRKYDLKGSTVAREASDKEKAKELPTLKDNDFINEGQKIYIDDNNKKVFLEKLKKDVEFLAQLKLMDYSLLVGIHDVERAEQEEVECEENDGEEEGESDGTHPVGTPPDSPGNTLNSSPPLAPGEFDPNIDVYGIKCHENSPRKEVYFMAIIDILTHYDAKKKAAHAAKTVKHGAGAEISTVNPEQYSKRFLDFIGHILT
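Compounds were pin-transferred onto PI5P4Kalpha and substrate in HEPES pH 7.4 buffer with EGTA, CHAPS and 5% DMSO. ATP (5 microM final) started the reaction, which ran 60 minutes at room temperature before ADP-Glo detection.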
PLK1 PBD block: qHTS for Inhibitors of PLK1-PDB (polo-like kinase 1 - polo-box domain): Primary Screen | Serine/threonine-protein kinase PLK1 (Homo sapiens), P53350 | Plk1 PBD binding of FITC phosphopeptide, fluorescence polarization | Potency, µM, actives largely listed as inhibitors | hit rate 2.8% among 360,000 | AID 720504, 2013; further: series mostly up to about 57 µM; nearly all actives have a fitted effect of over 65% in size
BAZ2B inh: qHTS Assay for Inhibitors of BAZ2B; AlphaScreen BAZ2B-H3K14Ac peptide displacement; Potency, µM (top dose mostly 114 µM), most hits filed as inhibitors; hit rate 4.4% among 360,000; AID 504333, 2011; Bromodomain adjacent to zinc finger domain protein 2B (Homo sapiens), Q9UIF8; further: nearly all actives have a fitted effect of over 60% in size
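Multi-concentration screen (max 110 uM) measuring displacement of acetylated histone H3 peptide from BAZ2B by AlphaScreen, using 50 nM protein, 50 nM peptide and 10 ug/mL streptavidin donor plus Ni-chelate acceptor beads.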
JMJD2A Tudor: qHTS Assay for Inhibitors of JMJD2A-Tudor Domain | AlphaScreen JMJD2A-Tudor / H3K4me3 peptide binding | Potency, µM (series often up to 114 µM), most hits filed as inhibitors | hit rate 4.4% among 390,000; further: nearly all actives have a fitted effect of over 50% in size
Numbers stand for hits; – = inactive; ? = inconclusive; · = not tested or not shown; [ ] = remark or other dose. In the library only some 7% were active in any assay of this set; here they are far more common. Unless noted, the call rests on the fitted dose curve; in most records, active means well fitted curve in the direction sought with a large enough effect; inconclusive means small, poorly fitted or top-dose-only effect, or another doubt; inactive means no such curve, though single readings can be large; an effect the other way counts as inactive or inconclusive.

SMILES	KAT2A inh	HP1b chromo inh	PI5P4Ka inh	PLK1 PBD block	BAZ2B inh	JMJD2A Tudor
O=C(COC(=O)c1ccco1)NCc1ccco1	–	–	·	–	–	–
O=C(CNS(=O)(=O)c1ccc(Cl)cc1)NNC(=O)c1cccnc1	–	–	–	9.5µM	·	–
Cc1ccc(OCC(=O)Nc2ccc3c4c(cccc24)CC3)c(C)c1	–	–	–	–	–	–
CCOC(=O)c1ccccc1NC(=O)N1CCC(CN2CCOCC2)CC1	–	–	·	·	–	–
CCN(CC)c1ccc(NC(=O)COC(=O)CSc2ccc(Br)cc2C)cc1	–	16µM	–	–	10µM	18µM
O=C(/N=C1\NC(=O)C(F)(C(F)(F)F)S1)NC1CCCCC1 (stereo unspecified)	–	?	-61	13µM	–	50µM
CCCc1cc(=O)[nH]c(SCC(=O)c2ccc3c(c2)NC(=O)CO3)n1	–	–	–	–	–	–
Cc1c(NC(=O)C(C)OC(=O)/C=C/c2ccco2)c(=O)n(-c2ccccc2)n1C (stereo unspecified)	–	45µM	–	27µM	50µM	20µM
CCc1cc(=O)oc2c(CN3CCN(C)CC3)c(O)ccc12	?	–	–	–	–	–
Nc1ccc2nc(CCc3ccccc3)[nH]c2c1	–	–	–	–	?	?
CCn1c(CCNC(=O)c2ccc(C)cc2)n[nH]c1=S	–	–	–	–	–	6.31µM
CCOC(=O)C(NC(=O)CC)(Nc1ccc(S(=O)(=O)Nc2onc(C)c2C)cc1)C(F)(F)F (stereo unspecified)	–	–	–	27µM	–	–[11.4 µM]
COc1ccc(N2CCN(C(=O)C3CCN(S(=O)(=O)c4cccs4)CC3)CC2)cc1	–	?	–	17µM	–	?
O=C1C=CC(=O)c2c(O)c(Cl)c(Cl)c(O)c21	20µM	·	·	·	·	·
CCOc1ccc(NC(=O)c2ccc(NC(=O)c3ccccc3Br)cc2)cc1	–	–	–	–	–	–
O=C(CSc1ncccn1)NN=C1CCCCCCC1	–	–	–	–	–	–
Cc1ccc(NC(=O)CNCc2ccccc2)cc1Br	–	?	–	–	50µM	0.79µM
COc1ccc(S(=O)(=O)N2CCC(C(=O)N3CCCCCC3)CC2)cc1	–	–	–	11µM	–	–[11.4 µM]
O=[N+]([O-])c1ccc(Cl)cc1CN1CCCCCC1	–	?	–	–	?	20µM
Cc1ccc(NC2=C(Cl)C(=O)c3ccccc3C2=O)cc1	–	–	–	–	?	?
Cc1ccc2oc3c(c(=O)c2c1)C(c1ccc(F)cc1)N(c1nc(C)c(C)s1)C3=O (stereo unspecified)	–	–	·	·	–	–
Cc1ccc(C(c2sc3nc(-c4ccco4)nn3c2O)N2CCOCC2)cc1 (stereo unspecified)	–	–	·	·	–	–
Cc1ccc(SCC(=O)c2ccc(CC(=O)O)s2)cc1	–	–	?	?	50µM	?
Nc1nc(N)c2ncc(C(=O)CCc3ccccc3)nc2n1	–	–	?	4.7µM	?	14µM
Cc1cc(Cn2nnnc2-c2ccncc2)cc(C)c1O	–	–	–	37.7µM	–	–
SMILES	KAT2A inh	HP1b chromo inh	PI5P4Ka inh	PLK1 PBD block	BAZ2B inh	JMJD2A Tudor
COc1cc(OC)c(OC)cc1CN1CCCC(C(=O)c2ccccc2SC)C1 (stereo unspecified)	–	–	–	24µM	–	?
CC(=O)c1cccc(CN2CCCC(C(=O)c3ccc4c(c3)OCO4)C2)c1 (stereo unspecified)	–	–	–	–	–	–
COc1cccc(Nc2c(Nc3cccc(OC)c3)c(=O)c2=O)c1	–	–	–	–	?	–
COc1cccc(N2CCN(c3ncc4c(n3)CCN(Cc3ccc(Br)cc3)C4)CC2)c1	–	–	·	·	22.4µM	56.2µM
CCOc1ccc(OCCOCCN2CCCC2)cc1	–	–	–	–	?	28µM
CCCC(N)CCCCCC(=O)O (stereo unspecified)	–	–	–	–	–	–
COc1ccc(O)c(C(=O)c2cc(SCC(=O)O)c3nc4sc5c(c4c(=O)n3c2)CCCC5)c1	?	25µM	?	27µM	22µM	25µM
CCC(=O)Nc1ccc(N2CCOCC2)c(S(=O)(=O)Nc2ccc(Cl)cc2)c1	–	?	?	7.5µM	–	79µM
c1nc(NCc2ccc3c(c2)OCO3)c2cc(-c3ccoc3)ccc2n1	–	–	·	·	50.1µM	–
Cc1ccc2[nH]c(CCN(C)C)c(CN3CCOCC3)c2c1	–	–	–	–	–	–
Cc1nc(/N=C\c2ccc(N(C)C)cc2)sc1C	–	–	–	–	–	–
COc1ccc(C2c3cccn3CCN2S(=O)(=O)c2ccccc2[N+](=O)[O-])cc1OC (stereo unspecified)	–	–	·	·	?	?
CCCCCNC(=O)C(c1ccccc1F)n1c(=O)c(-c2ccco2)nc2ccccc21 (stereo unspecified)	·	·	-64	?	·	·
COc1ccc(/C=N/n2c(-c3cc(C)[nH]n3)n[nH]c2=S)cc1OC	–	–	–	–	?	3.5µM
CCOC(=O)C1CCN(Cc2cc(=O)oc3cc(C)c(Cl)cc23)CC1	–	–	–	27µM	–	?
CCN(CC)S(=O)(=O)c1ccc(Cl)c(NC(=O)c2cc(Cl)cc(Cl)c2)c1	–	–	–	–	–	–
CN(CC1COc2ccccc2O1)C(=O)Cn1cc(C(F)(F)F)ccc1=O (stereo unspecified)	–	–	–	–	·	–
COc1ccc(-n2c(Cn3nnc4ccccc43)nnc2SCC(=O)O)cc1	–	–	?	–	·	–
CCC(C)(C)n1nnnc1C(c1ccc2ncccc2c1)N1CCN(c2nc3ccccc3s2)CC1 (stereo unspecified)	–	–	·	–	–	–
COc1ccc(C)cc1-n1c(-c2ccncc2)n[nH]c1=S	–	–	–	–	–	20µM
Cc1ccccc1CNC(=O)Cn1nc(C)c2nn(-c3ccc(Cl)cc3)c(C)c2c1=O	–	–	·	·	–	?
Cc1cccc(N2CCN(C(=O)/C=C/c3cccs3)CC2C)c1 (stereo unspecified)	–	–	–	–	?	–
O=C1c2ccccc2C(=O)C1c1ccnc2ccccc12	–	–	–	–	–	79.4µM
CC1CC(C)CN(C(=O)CSc2nnc3ccccn23)C1 (stereo unspecified)	–	–	–	–	·	–
CN1CCN(c2ccc(CNC(=O)C3(C)Cc4c(-c5ccc6c(c5)OCO6)ccnc4O3)cc2)CC1 (stereo unspecified)	·	·	–	–	·	·
Cc1c(C(=O)O)c(O)cc2c1C(=O)c1c(O)c([C@@H]3O[C@H](CO)[C@@H](O)[C@H](O)[C@H]3O)c(O)c(O)c1C2=O	–	?	?	–	·	25µM
Nc1cc(C(F)(F)F)ccc1Nc1ccccc1	–	–	–	–	50µM	–
COc1ccc(C)cc1S(=O)(=O)Nc1cccc(-c2ccc(N3CCCCCC3)nn2)c1	?	–	–	16.8µM	–	15.8µM
CC(=O)c1ccc(N=Nc2ccc(N(C)C)cc2)cc1	–	–	–	–	1.1µM	–
